Test results as given in PubChem BioAssay (Tox21).
Records with an inconclusive call do not appear. The source made the active and inactive calls. Calls follow the shape of the dose curve; as a rule, active = well fitted cell-killing curve with a large enough effect in the repeat runs; inconclusive = weak or mixed curves, or effect the other way; inactive = flat fitted curve, though single readings scatter.

Experiment: qHTS RealTime-Glo MT Cell Viability Assay in HepG2 cells - 40 hour (AID 1224870); also: nearly all actives have a fitted effect of over 50% in size
Conditions: RealTime-Glo luminescence; series mostly up to 76.8 µM
Description: National Center for Advancing Translational Sciences [NCATS]
NIH Chemical Genomics Center [NCGC]
U.S. Environmental Protection Agency [EPA]
National Institutes of Environmental Health Sciences [NIEHS]
National Toxicology Program [NTP]
U.S. Food and Drug Administration [FDA]
Measure of cell viability is critical in the cell-base assay. Analysis of cell viability is necessary for the characterization of cell responses to cytotoxic drugs and environmental stress. A RealTime-Glo MT Cell Viability Assay to monitor cell viability in real time of continues cell culture during 40 hours of compound treatment was used to screen Tox21 10K library compounds in HepG2 cells. The RealTime-Glo MT Cell Viability Assay is a nonlytic, homogeneous, bioluminescent method to measure cell viability in real time using a simple, plate-based method. The assay involves adding NanoLuc luciferase and a cell-permeant prosubstrate to cells in culture. Viable cells reduce the proprietary prosubstrate to generate a substrate for NanoLuc luciferase. This substrate diffuses from cells into the surrounding culture medium, where it is rapidly used by the NanoLuc Enzyme to produce a luminescent signal. The signal correlates with the number of viable cells, making the assay well suited for cytotoxicity studies.
Tox21 Assay Protocol Summary:
The mixture of HepG2 cell suspension and reagents were dispensed at 600cells/6 ul/well in 1536-well tissue culture treated black solid bottom plates using a Multidrop dispenser. After the assay plates were incubated at a 37 C/5% CO2 incubator for 5 hours, 23 nL of compounds dissolved in DMSO, positive and negative controls was transferred to the assay plate by a pintool work station. The plates were incubated at 37 C for 40 hours. The luminescence intensity were measured at 0h, 8h, 16h, 24h, 32h and 40h time points using ViewLux plate reader during compound treatment.

Row | Structure (SMILES) | outcome
1 | Cc1nc2ccccc2c(=O)o1 | inactive
2 | C[C@H](CCC(=O)NCC(=O)O)[C@H]1CC[C@H]2[C@@H]3[C@H](O)C[C@@H]4C[C@H](O)CC[C@]4(C)[C@H]3C[C@H](O)[C@]12C | inactive
3 | Cc1cccc(NC(=S)N(C)C)c1 | inactive
4 | CCS(=O)(=O)CCn1c([N+](=O)[O-])cnc1C | inactive
5 | CC(=O)c1ccc2c(c1)CCCC2 | inactive
6 | CCOC(=O)CCc1ccccc1 | inactive
7 | CCCCCCCCCCCCCCCC(=O)NCCO | inactive
8 | CC(C)=CC(C)(C)C | inactive
9 | CCC(C)(C)C1CCC(=O)CC1 | inactive
10 | C=CCOCC(O)CCl (stereo not given) | inactive
11 | CC(=O)c1ccc(OCC(=O)N2CCCCC2)cc1 | inactive
12 | O=S(=O)(O)c1cc(O)ccc1O | inactive
13 | Cc1ccccc1N1CCN(CCc2nnc3n2CCCC3)CC1 | inactive
14 | CCCCC(=O)N(C)C | inactive
15 | CCC1Nc2cc(Cl)c(S(N)(=O)=O)cc2S(=O)(=O)N1 (stereo not given) | inactive
16 | CC1=NN(c2ccc(S(=O)(=O)O)cc2)C(=O)C1N=Nc1ccccc1 (stereo not given) | inactive
17 | CC(=O)OCCCc1ccccc1 | inactive
18 | Cc1cccc(C(=O)O)c1[N+](=O)[O-] | inactive
19 | C/C=C(\C)C(=O)OCC/C=C\CC | inactive
20 | CCOC(=O)CC(CC(=O)OCC)(OC(C)=O)C(=O)OCC | inactive

Row | Structure (SMILES) | outcome
21 | Nc1cc(Cl)cc(S(=O)(=O)O)c1O | inactive
22 | O=C(Oc1ccccc1C(=O)O)c1ccccc1O | inactive
23 | CCCCCCCCCCCCC1CO1 (stereo not given) | inactive
24 | FC(F)(F)/C(=N\OCC1OCCO1)c1ccc(Cl)cc1 | inactive
25 | Nc1ccnc(=O)[nH]1 | inactive
26 | CCCCCC1Nc2cc(C(F)(F)F)c(S(N)(=O)=O)cc2S(=O)(=O)N1 (stereo not given) | inactive
27 | O=C1CC[C@H](C(=O)N2CCCCC2)N1 | inactive
28 | CN(C)CCCNCCC#N | inactive
29 | COc1ccc(OC)c(NC(=O)CC(C)=O)c1 | inactive
30 | NC(=O)NNC(N)=O | inactive
31 | CCC(=O)c1ccc(O)cc1 | inactive
32 | O=C1OC(=O)c2ccccc21 | inactive
33 | CC(=O)/C=C/c1ccco1 | inactive
34 | Cc1c(C(C)C)c(=O)n(-c2ccccc2)n1C | inactive
35 | CC(C)(c1ccc(Oc2ccc3c(c2)C(=O)OC3=O)cc1)c1ccc(Oc2ccc3c(c2)C(=O)OC3=O)cc1 | inactive
36 | COc1ccc(N=Nc2cc(C)c(N=Nc3ccc(S(=O)(=O)O)cc3)cc2OC)cc1 | inactive
37 | COc1cc2c(Nc3ccc(Br)cc3F)ncnc2cc1OCC1CCN(C)CC1 | inactive
38 | Nc1cc(S(=O)(=O)O)ccc1S(=O)(=O)O | inactive
39 | OC[C@@H](O)[C@H](O)[C@@H](O)[C@@H](O)CO | inactive
40 | Cc1ncc([N+](=O)[O-])n1CC(O)CCl (stereo not given) | inactive
